Reference: PubChem BioAssay (Tox21)
Results filed as inconclusive are left out. Calls of active or inactive are those of the source. Unless noted, the call rests on the fitted dose curve; in most records, active means well fitted curve in the direction sought with a large enough effect in the repeat runs; inconclusive means weak or mixed curves; inactive means no such curve, though single readings can be large; an effect the other way counts as inactive or inconclusive.

Tests used:
[1] = A CellTox Green Cytotoxicity Assay to monitor cytotoxicity in HepG2 cells - 0 hour (AID 1224882); further: nearly all actives have a fitted effect of over 35% in size; further: potency means the concentration at half of the fitted maximal effect; on Cytotoxicity: on the % scale 0 is the no-effect control and ±100 the full control effect
In short: (§1)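 Fluorescent DNA-binding dye, 600 HepG2 cells/well, 5 h preincubation then compound in DMSO; same plates read at 0–40 h, 37 C.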

[2] = A CellTox Green Cytotoxicity Assay to monitor cytotoxicity in HepG2 cells - 32 hour (AID 1224883); further: nearly all actives have a fitted effect of over 50% in size; further: potency means the concentration at half of the fitted maximal effect
In short: as §1

[3] = A CellTox Green Cytotoxicity Assay to monitor cytotoxicity in HEK293 cells - 8 hour (AID 1224884); further: nearly all actives have a fitted effect of over 35% in size; further: potency means the concentration at half of the fitted maximal effect
In short: (§2)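 Homogeneous no-lysis format: HEK293 cell suspension mixed with CellTox Green reagent, seeded, incubated 5 h at 37 C/5% CO2, then dosed by pintool with compound in DMSO.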

[4] = qHTS RealTime-Glo MT Cell Viability Assay in HepG2 cells - 16 hour (AID 1224885); further: nearly all actives have a fitted effect of over 50% in size; further: potency means the concentration at half of the fitted maximal effect
In short: (§3)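 Cells + NanoLuc/prosubstrate dispensed (600 cells/well) → 5 h at 37 C/5% CO2 → compounds in DMSO transferred → 40 h incubation at 37 C, luminescence read at 0, 8, 16, 24, 32, 40 h.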

[5] = qHTS RealTime-Glo MT Cell Viability Assay in HEK293 cells - 24 hour (AID 1224886); further: nearly all actives have a fitted effect of over 50% in size; further: potency means the concentration at half of the fitted maximal effect; on activity change, negative = cytotoxicity: top concentration of the series differs between compounds; on the % scale 0 is the no-effect control and ±100 the full control effect
In short: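 Tox21 10K qHTS, HEK293, 600 cells/well, RealTime-Glo reagent co-dispensed with cells; 5 h preincubation, compound by pintool, 37 C, luminescence at 0–40 h.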

[6] = qHTS RealTime-Glo MT Cell Viability Assay in HEK293 cells - 8 hour (AID 1224887); further: nearly all actives have a fitted effect of over 50% in size; further: potency means the concentration at half of the fitted maximal effect; on activity change, negative = cytotoxicity: top concentration of the series differs between compounds; on the % scale 0 is the no-effect control and ±100 the full control effect
In short: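 Measured as luminescence from the same continuously cultured HEK293 wells at successive time points (0, 8, 16, 24, 32, 40 h) after compound addition. Reagent present from seeding; dosing at 5 h; incubation 37 C.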

[7] = A CellTox Green Cytotoxicity Assay to monitor cytotoxicity in HepG2 cells - 8 hour (AID 1224890); further: nearly all actives have a fitted effect of over 45% in size; further: potency means the concentration at half of the fitted maximal effect
In short: as §1

[8] = qHTS assay to identify small molecule antagonists of the estrogen receptor alpha (ER-alpha) signaling pathway using the BG1 cell line in the presence of 0.1 nM 17-beta-estradiol - cell viability counter screen (AID 1259241); further: nearly all actives have a fitted effect of over 40% in size; further: potency means the concentration at half of the fitted maximal effect
In short: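 VM7Luc4E2, 4,000 cells/well, phenol red-free medium + 10% charcoal-stripped FBS; 24 hr plating; cpd + 0.1 nM E2 final, 22 hr 37C/5% CO2; CellTiter-Fluor 30 min, fluorescence.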

[9] = qHTS assay to identify small molecule antagonists of the androgen receptor (AR) signaling pathway using the MDA cell line in the presence of 0.5 nM R1881 - cell viability counter screen (AID 1259242); further: nearly all actives have a fitted effect of over 45% in size; further: potency means the concentration at half of the fitted maximal effect
In short: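 Human breast carcinoma MDA-kb2 cells, cultured without CO2, receive compounds alongside 0.5 nM (final) R1881 agonist. After 16 hr at 37C, viability is taken as live-cell protease signal.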

[10] = biological target: Estrogen receptor (Homo sapiens) (UniProt P03372); assay: qHTS assay to identify small molecule antagonists of the estrogen receptor alpha (ER-alpha) signaling pathway using the BG1 cell line in the presence of 0.1 nM 17-beta-estradiol (AID 1259244); further: nearly all actives have a fitted effect of over 50% in size; further: potency means the concentration at half of the fitted maximal effect
In short: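 Seeding of stripped-serum-adapted VM7Luc4E2 cells, 24 h attachment, compound transfer, then 0.1 nM final 17beta-estradiol; after 22 h incubation, ONE-Glo reagent and luminescence reading.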

[11] = qHTS assay to identify small molecule phospholipidosis (PLD) inducers (AID 1259344; active means well fitted curve in the direction sought with a large enough effect; an effect the other way counts as inactive or inconclusive; further: potency means the concentration at half of the fitted maximal effect; on PLD induction: on the % scale 0 is the no-effect control and ±100 the full control effect)
In short: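 After 4 h attachment on collagen I, HepG2 cells were dosed with compound alongside LipidTOX Red, kept 24 h at 37 C, fixed, and imaged for lamellar phospholipid pits.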

[12] = qHTS assay to identify small molecule agonists of the sonic hedgehog signaling (Shh) pathway - cell viability counter screen (AID 1259366); further: nearly all actives have a fitted effect of over 50% in size; further: potency means the concentration at half of the fitted maximal effect
In short: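 Cytotoxicity counter screen run in the same wells as the Shh reporter assay. NIH/3T3 cells carrying a Gli1 response element–driven luciferase were treated with DMSO-dissolved compounds for 24hr, and live-cell protease activity was measured with CellTiter-Fluor.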

[13] = qHTS assay to identify small molecule antagonists of the sonic hedgehog signaling (Shh) pathway - cell viability counter screen (AID 1259367); further: nearly all actives have a fitted effect of over 55% in size; further: potency means the concentration at half of the fitted maximal effect
In short: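 Conditioned medium drove Shh signaling in 3T3 Gli1-Luc cells exposed to compounds at 37C and 5% CO2. Viability was determined from CellTiter-Fluor fluorescence, with reagent incubated 1 hr after 23 hr of treatment.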

[14] = qHTS assay to identify small molecule agonists of the sonic hedgehog signaling (Shh) pathway (AID 1259368; calls by dose curve;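 further: NIH/3T3-derived 3T3Gli1-Luc cells carrying a stable Gli1-driven firefly luciferase reporter; series mostly up to about 92 µM; on the % scale 0 is the no-effect control and ±100 the full control effect; nearly all actives have a fitted effect of over 15% in size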)
In short: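 Stable NIH/3T3 Gli1-Luc reporter clone; 24 hr cpd exposure after a 4 hr settling period; luminescence endpoint.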

[15] = qHTS assay to identify small molecule antagonists of the sonic hedgehog signaling (Shh) pathway (AID 1259369; calls by dose curve; further: nearly all actives have a fitted effect of over 45% in size; further: potency means the concentration at half of the fitted maximal effect)
In short: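 Gli1 transcriptional reporter (firefly Luc) in NIH/3T3 background, conditioned-medium activated. 24hr exposure, luminescence endpoint.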

[16] = A CellTox Green Cytotoxicity Assay to monitor cytotoxicity in HEK293 cells - 16 hour (AID 1224888); further: nearly all actives have a fitted effect of over 35% in size; further: potency means the concentration at half of the fitted maximal effect
In short: as §2

[17] = qHTS RealTime-Glo MT Cell Viability Assay in HepG2 cells - 0 hour (AID 1224889)
In short: as §3

[18] = qHTS assay to identify small molecule HDAC inhibitors (AID 1259364); further: potency means the concentration at half of the fitted maximal effect;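 further: wild-type HCT-116 cells with endogenous class I/II HDAC activity; nearly all actives have a fitted effect of over 45% in size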
In short: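 After a 2 hr compound incubation (37C, 5% CO2), HCT-116 cells seeded at 1,500/well the day before received HDAC-Glo reagent; signal read as luminescence after 30 min at room temperature.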

[19] = qHTS assay to identify small molecule HDAC inhibitors - cell viability counter screen (AID 1259365); further: nearly all actives have a fitted effect of over 50% in size; further: potency means the concentration at half of the fitted maximal effect
In short: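 Luminescence from CellTiter-Glo, developed 30min at room temperature, reports viability of wild-type HCT-116 cells treated 2hr with compounds at 37 C and 5% CO2 after overnight plating.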

[20] = biological target: Androgen receptor (Homo sapiens) (UniProt P10275); assay: qHTS assay to identify small molecule antagonists of the androgen receptor (AR) signaling pathway using the MDA cell line in the presence of 0.5 nM R1881 (AID 1259243)
In short: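 Cells: MDA-kb2 (MMTV-luc). Stimulus: 0.5 nM R1881. Time: 16 hr, 37C, no CO2. Detection: ONE-Glo luminescence after 30 min at RT.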

Chain of Androgen receptor (Homo sapiens) (P10275 whole entry, looked up): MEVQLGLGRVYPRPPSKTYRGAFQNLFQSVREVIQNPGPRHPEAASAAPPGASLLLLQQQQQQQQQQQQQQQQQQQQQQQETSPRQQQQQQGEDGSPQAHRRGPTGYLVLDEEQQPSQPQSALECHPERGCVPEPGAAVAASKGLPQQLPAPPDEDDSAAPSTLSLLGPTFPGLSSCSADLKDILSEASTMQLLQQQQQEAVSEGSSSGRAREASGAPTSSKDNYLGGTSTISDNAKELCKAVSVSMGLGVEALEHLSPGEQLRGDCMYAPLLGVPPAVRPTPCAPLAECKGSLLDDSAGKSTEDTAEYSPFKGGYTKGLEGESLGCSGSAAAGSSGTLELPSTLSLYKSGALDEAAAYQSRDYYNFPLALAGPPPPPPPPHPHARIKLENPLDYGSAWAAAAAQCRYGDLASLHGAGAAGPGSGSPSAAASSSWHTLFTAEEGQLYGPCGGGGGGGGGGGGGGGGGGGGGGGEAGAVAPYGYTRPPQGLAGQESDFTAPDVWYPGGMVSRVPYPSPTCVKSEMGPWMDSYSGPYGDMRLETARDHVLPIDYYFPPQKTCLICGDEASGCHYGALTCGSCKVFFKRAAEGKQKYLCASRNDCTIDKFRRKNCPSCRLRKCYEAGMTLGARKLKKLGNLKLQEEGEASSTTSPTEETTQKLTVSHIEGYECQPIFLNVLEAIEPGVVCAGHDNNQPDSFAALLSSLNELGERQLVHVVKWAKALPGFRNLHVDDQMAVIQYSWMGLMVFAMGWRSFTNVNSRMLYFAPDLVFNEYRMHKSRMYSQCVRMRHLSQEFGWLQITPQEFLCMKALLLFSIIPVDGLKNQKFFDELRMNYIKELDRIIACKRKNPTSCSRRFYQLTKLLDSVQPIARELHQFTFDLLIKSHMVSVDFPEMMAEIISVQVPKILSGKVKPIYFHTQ
Chain of Estrogen receptor (Homo sapiens) (P03372 whole entry, looked up): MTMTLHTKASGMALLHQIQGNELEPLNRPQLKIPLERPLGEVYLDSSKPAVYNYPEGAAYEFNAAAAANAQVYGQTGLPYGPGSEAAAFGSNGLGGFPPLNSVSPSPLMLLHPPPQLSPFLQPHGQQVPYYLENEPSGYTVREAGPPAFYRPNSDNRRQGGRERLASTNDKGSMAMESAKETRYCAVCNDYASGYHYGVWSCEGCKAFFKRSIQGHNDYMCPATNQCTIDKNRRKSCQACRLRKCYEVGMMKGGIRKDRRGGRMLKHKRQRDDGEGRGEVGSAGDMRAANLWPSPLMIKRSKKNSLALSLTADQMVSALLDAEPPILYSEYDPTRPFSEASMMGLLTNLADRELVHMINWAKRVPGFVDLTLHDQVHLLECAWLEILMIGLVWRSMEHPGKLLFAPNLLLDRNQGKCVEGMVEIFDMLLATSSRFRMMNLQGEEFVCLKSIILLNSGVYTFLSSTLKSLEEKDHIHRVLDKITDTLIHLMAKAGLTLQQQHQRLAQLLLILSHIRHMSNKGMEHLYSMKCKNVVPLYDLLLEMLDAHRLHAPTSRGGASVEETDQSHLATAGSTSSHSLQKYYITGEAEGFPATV

Cc1cc(O)c2ccccc2c1O
active: Potency [2] 13.4 µM | Potency [3] 9.52 µM | Potency [4] 13.4 µM | Potency [5] 7.56 µM | Potency [6] 5.35 µM | Potency [7] 21.3 µM | Potency [8] 29.8 µM | Potency [9] 18.8 µM | Potency [10] 13.3 µM | Potency [12] 5.31 µM | Potency [13] 13.3 µM | Potency [15] 13.3 µM
inactive: Potency [1] | Potency [11] | Potency [14]

CC(C)(C)C(=O)OCOC(=O)C1N2C(=O)CC2S(=O)(=O)C1(C)C (stereo not drawn)
inactive: Potency [1] | Potency [2] | Potency [3] | Potency [4] | Potency [5] | Potency [6] | Potency [16] | Potency [17] | Potency [8] | Potency [10] | PLD induction [11] 3.21% [at 0.0123 µM] | Potency [18] | Potency [19] | Potency [12] | Potency [13] | Potency [14] | Potency [15]

CCN(C(=O)c1cc(C)cc(OC[C@H](C)Nc2ccncc2)c1)C(C)C
inactive: Potency [1] | Potency [2] | Potency [3] | Potency [4] | Potency [5] | Potency [6] | Potency [17] | Potency [7] | Potency [8] | Potency [9] | Potency [18] | Potency [12] | Potency [13] | Potency [14]

CNc1ccc(O)cc1
active: Potency [2] 54.8 µM | Potency [4] 48.9 µM | Potency [5] 12.3 µM | Potency [6] 15.5 µM | Potency [8] 21.6 µM | Potency [9] 61 µM | Potency [19] 48.5 µM | Potency [12] 12.2 µM | Potency [13] 15.3 µM
inactive: Potency [1] | Potency [3] | Potency [16]

[O-][n+]1ccccc1SSc1cccc[n+]1[O-]
active: Potency [1] 11.7 µM | Potency [2] 0.585 µM | Potency [3] 10.4 µM | Potency [4] 0.233 µM | Potency [5] 1.31 µM | Potency [16] 8.27 µM | Potency [7] 10.4 µM | Potency [8] 0.411 µM | Potency [20] 0.291 µM | Potency [10] 0.13 µM | Potency [18] 1.83 µM | Potency [12] 0.13 µM | Potency [13] 0.291 µM | Potency [15] 0.164 µM
inactive: activity change, negative = cytotoxicity [17] -1.89% [at 15.8 µM] | Potency [11] | activity change, negative = cytotoxicity [19] 12.3% [at 19 µM] | activity change [14] -7.63% [at 18.9 µM, active compounds read high]

O=C(Oc1cccc2cccnc12)c1ccccc1
active: Potency [2] 0.338 µM | Potency [12] 1.5 µM
inactive: Potency [1] | Potency [3] | Potency [4] | Potency [5] | Potency [6] | Potency [16] | Potency [7] | Potency [8] | Potency [11] | Potency [19] | Potency [14] | Potency [15]

CC(=O)OCC(C)OC(C)=O (stereo not drawn)
active: Potency [15] 68.6 µM
inactive: Potency [1] | Potency [2] | Potency [3] | Potency [4] | Potency [5] | Potency [6] | Potency [17] | Potency [7] | Potency [8] | Potency [9] | Potency [10] | Potency [18] | Potency [12] | Potency [13] | Potency [14]

CN(C)[C@@H]1C(=O)C(C(N)=O)=C(O)[C@@]2(O)C(=O)C3=C(O)c4c(O)cccc4C[C@H]3C[C@@H]12
inactive: Potency [1] | Potency [2] | Potency [3] | Potency [4] | Potency [5] | Potency [6] | Potency [7] | Potency [8] | Potency [9] | Potency [10] | Potency [18] | Potency [19] | Potency [12] | Potency [13] | Potency [14] | Potency [15]

[Cl][Bi]([Cl])([c]1ccccc1)([c]1ccccc1)[c]1ccccc1
inactive: Potency [1] | Potency [18] | Potency [19] | Potency [14]
active: Potency [2] 6.13 µM | Potency [3] 43.4 µM | Potency [4] 7.71 µM | Potency [5] 3.07 µM | Potency [6] 21.7 µM | Potency [16] 43.4 µM | Potency [7] 15.4 µM | Potency [8] 12.1 µM | Potency [9] 27.1 µM | Potency [20] 13.6 µM | Potency [10] 4.83 µM | Potency [13] 0.136 µM | Potency [15] 0.0242 µM

OCCN1CCN(CC/C=C2/c3ccccc3Sc3ccc(C(F)(F)F)cc32)CC1
active: Potency [2] 15.1 µM | Potency [3] 23.9 µM | Potency [4] 23.9 µM | Potency [5] 19 µM | Potency [6] 21.3 µM | Potency [16] 26.8 µM | Potency [7] 23.9 µM | Potency [20] 26.6 µM | Potency [11] 10 µM | Potency [12] 21.1 µM
inactive: Potency [1] | Potency [8] | Potency [10] | Potency [18] | Potency [19] | Potency [13] | Potency [14]

CCCCc1oc2ccc(NS(C)(=O)=O)cc2c1C(=O)c1ccc(OCCCN(CCCC)CCCC)cc1
inactive: Potency [1] | Potency [11] | Potency [18] | Potency [19] | Potency [14]
active: Potency [2] 19 µM | Potency [3] 23.9 µM | Potency [4] 19 µM | Potency [5] 10.7 µM | Potency [6] 19 µM | Potency [16] 23.9 µM | Potency [7] 23.9 µM | Potency [12] 21.1 µM | Potency [13] 26.6 µM | Potency [15] 2.98 µM

O=C(OCC(COC(=O)c1ccccc1)(COC(=O)c1ccccc1)COC(=O)c1ccccc1)c1ccccc1
active: Potency [5] 48.9 µM | Potency [6] 24.5 µM
inactive: Potency [1] | Potency [2] | Potency [3] | Potency [4] | Potency [7] | Potency [8] | Potency [9] | Potency [18] | Potency [19] | Potency [13] | Potency [15]

CO[Si](CCCNc1ccccc1)(OC)OC
inactive: Potency [1] | Potency [2] | Potency [3] | Potency [4] | Potency [5] | Potency [6] | Potency [16] | Potency [7] | Potency [8] | Potency [9] | Potency [18] | Potency [19] | Potency [12] | Potency [13] | Potency [14] | Potency [15]

O=C(O)c1cc(O)c2c(c1)C(=O)c1cccc(O)c1C2=O
active: Potency [18] 14.1 µM
inactive: Potency [1] | Potency [2] | Potency [3] | Potency [4] | Potency [5] | Potency [6] | Potency [17] | Potency [7] | Potency [9] | Potency [10] | Potency [12] | Potency [14]
